Data on 26 compounds can be found in PubChem BioAssay (NCATS).

“And” between values parts separate entries of the source, which are not always exact repeats. Equal entries are not always repeated. Results filed as inconclusive are left out. More than one record can exist for a structure, and the calls need not agree. The source made the active and inactive calls. Calls follow the shape of the dose curve; as a rule, active = well fitted cell-killing curve with a large enough effect; inconclusive = small, poorly fitted or top-dose-only effect, or effect the other way; inactive = no such curve, though single readings can be large or run the other way.
Potency is read from the fitted curve at half-maximal effect.

A short description of the experiment: Viability qHTS for spleen associated tyrosine kinase inhibitor (SYKi) naive MV4-11 cells (AID 1963823). Also: nearly all actives have a fitted effect of over 40% in size. To be noted: MV4-11 AML viability, CellTiter-Glo luminescence, 72 h; series mostly up to 45 µM. The procedure, abridged: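 Viability of MV4-11 AML cells lacking prior SYK inhibitor exposure is scored by CellTiter-Glo luminescence following 72 hr compound incubation at 37 C, 5% CO2, seeded at 500 cells per well.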
On the technique in general: qHTS replaces the single test concentration by a dilution series.
Regarding `CCc1cc(C(N)=O)ccc1-n1nc(C(C)C)c2c(-n3cnc(-c4cnn(C)c4)c3)ccnc21`, the Potency is 0.372 µM (active). Under `COc1c(C)c2c(c(O)c1C/C=C(\C)CCC(=O)O)C(=O)OC2` stands 750 nM (active) and 1.32 µM (active). Under `CC(=O)Nc1ccc(OCCOCCOc2ccc(NC(C)=O)cc2)cc1` stands “inactive”. Next, `Cc1ccc([N+](=O)[O-])cc1S(=O)(=O)N(C)/N=C/c1cnc2ccc(Br)cn12`: 16.4 nM (active) and 26.3 nM (active); `Nc1nc(F)nc2c1ncn2[C@@H]1O[C@H](COP(=O)(O)O)[C@@H](O)[C@@H]1O`: 8.33 µM (active). With `CO[C@H]1O[C@@H]2O[C@@]3(C)CC[C@H]4[C@H](C)CC[C@@H]([C@H]1C)[C@@]24OO3`, the Potency was 1.32 µM (active). Next, `NC(=O)N/N=C/c1ccc([N+](=O)[O-])o1`: 27.3 µM (active) and inactive. On to `C[C@@H](OC[C@@]1(c2ccccc2)CC[C@]2(CCC(=O)N2)CN1)c1cc(C(F)(F)F)cc(C(F)(F)F)c1`, for which the Potency was 7.42 µM (active). Next, `Cn1cc[nH]c1=S`: “inactive”; `CCN(CC)C(C)CN1c2ccccc2Sc2ccccc21` (stereo unspecified): “inactive”.

For `CCN(Cc1ccncc1)C(=O)C(CO)c1ccccc1` (stereo unspecified), the Potency result was “inactive”.

`CCN(CC)CCc1nc(-c2ccccc2)no1`: the Potency entry was “inactive”. For the compound `CC1=C(CC(=O)O)c2cc(F)ccc2/C1=C\c1ccc(S(C)=O)cc1` (stereo unspecified), the Potency result was “inactive”.

As for `C[C@@H]1CC(=O)Nc2cccc(-c3cnn(C(C)(C)C)c3)c2N1`, the Potency was 14.8 µM (active). Regarding `Cc1c(NC(=O)c2cc(C(N)=O)nc3cc(F)ccc23)c(C(F)(F)F)nn1Cc1ccc(C#N)cc1`, the Potency entry is “inactive and 14.8 µM (active)”.

Take `C[C@@H](O)[C@@H](C)Oc1nc(Nc2ccc(S(=N)(=O)C3CC3)cc2)ncc1C(F)(F)F` (stereo partly specified): the Potency was 3.32 µM (active).

Regarding `CC[C@H](Nc1ncnc2nc[nH]c12)c1oc2ccccc2c(=O)c1-c1cccc(F)c1`, the Potency was 5.9 µM (active).

Turning to `CN(C)C[C@@H]1CCn2cc(c3ccccc32)C2=C(C(=O)NC2=O)c2cn(c3ccccc23)CCO1`, the Potency is 0.186 µM (active).

On to `Cc1ccc(S(=O)(=O)Cc2nc(-c3ccc(C(=O)NCc4cccnc4)cc3)oc2C)cc1`, for which the Potency was 0.0118 µM (active). In the case of `C[C@H]1C[C@H]2[C@@H]3CCC4=CC(=O)C=C[C@]4(C)[C@H]3C(=O)C[C@]2(C)[C@@]1(O)C(=O)CO`, the Potency result was “inactive”.

For `NC(=O)c1cccc2c(NC(CN3CCC3)c3ccc(Cl)c(C(F)(F)F)c3)ncnc12` (stereo unspecified), the Potency was 1.48 µM (active). Next, `O=C(O)CCC(=O)Nc1ccc(S(=O)(=O)Nc2nccs2)cc1`: “inactive”; `O=C(CCCCCCC(=O)N/N=C/c1ccc(N(c2ccccc2)c2ccccc2)cc1)NO`: 4.17 µM (active); `COc1cc(C(=S)N2CCOCC2)cc(OC)c1OC`: “inactive”. Next, `CCOC(=O)CCNc1cc(N2CCc3ccccc3CC2)nc(-c2ccccn2)n1`: 4.68 µM (active).

Turning to `CCC1=C[C@@H]2CN(C1)Cc1c([nH]c3ccccc13)[C@@](C(=O)OC)(c1cc3c(cc1OC)N(C)[C@H]1[C@@](O)(C(=O)OC)[C@H](OC(C)=O)[C@]4(CC)C=CCN5CC[C@]31[C@@H]54)C2`, the Potency is 8.4 nM (active) and 91 nM (active).
